Assay [1] deals with Wnt5a (protein binding on small-molecule microarray). As to the kind of experiment: small molecules binding Wnt5a protein – biophysical, small-molecule microarray, 635/667 nm fluorescence, primary screen (AID 1142).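 Note: fluorescence read at 667 nm with signal to noise per printed feature.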 The note with it: 635 nm fluorescence, higher = more signal.
A short description of assay [2]: ATP-based viability of Huh7 replicon cells – cell-based, CellTiter-Glo luminescence, basal, 48 h, cytotoxicity control for HCV replication inhibitor project, primary screen (AID 1143).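 Note: Huh7 hepatoma cells carrying a hepatitis C replication reporter with no stimulus; test concentration not given here.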 Particulars: higher = more signal, called active from +8 up or from −8 down.
Assay [3] in a line: Pseudomonas biofilm growth suppression – PAO1 strain, BacTiter-Glo luminescence, LB-PBS, primary screen (AID 1144). The note with it: P. aeruginosa PAO1 biofilm, 12 h, higher = more signal.
Assay [4] can be described thus: basal CRE-LacZ reporter activity in PC12 – cell-based, unstimulated, primary screen (AID 1145). The note with it: no forskolin, luminescence, 4.5 h, higher = more signal, called active from +8 up or from −8 down.
Assay [5] in a line: forskolin-driven CRE-LacZ activity in PC12 – cell-based, CRE-LacZ reporter, forskolin-stimulated, primary screen (AID 1146).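 Note: PC12 cells with 6xCRE LacZ reporter stimulated by forskolin 10 µM; beta-galactosidase reporter signal reflecting CREB driven transcription.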 Particulars: luminescence, 4.5 h, higher = more signal, called active from +8 up or from −8 down.
Assay [6] deals with Streptavidin (Streptomyces avidinii) (UniProt P22629). The experiment in a line: compounds binding control protein streptavidin – biophysical, small-molecule microarray, 635/667 nm fluorescence, artefact control for SMM compound annotation, primary screen (AID 1147).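 Note: signal reflects streptavidin binding to arrayed compounds as a control protein.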 The note with it: higher = more signal.
Streptavidin (Streptomyces avidinii), sequence (P22629 whole entry, looked up): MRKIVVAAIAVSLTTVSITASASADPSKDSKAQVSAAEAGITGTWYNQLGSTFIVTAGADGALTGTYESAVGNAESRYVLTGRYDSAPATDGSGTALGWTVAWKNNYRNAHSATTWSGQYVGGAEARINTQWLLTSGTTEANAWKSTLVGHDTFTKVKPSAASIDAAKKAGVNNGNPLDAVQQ
The nature of assay [7]: probe aInhba binding on compound microarray – biochemical, small-molecule microarray, 635/667 nm fluorescence, primary screen (AID 1148).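 Note: score merges 667nm spot fluorescence with signal-to-noise for antibody binding to printed compounds.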 The note with it: higher = more signal.
In assay [8] the target is Torsin-1A (Homo sapiens) (UniProt O14656). As to the kind of experiment: TOR1A wild-type binding on microarray – cell lysate, small-molecule microarray, lysate, 635/667 nm, primary screen (AID 1149). Particulars: COS7 hTOR1A-WT lysate, 635 nm fluorescence, higher = more signal.
Torsin-1A (Homo sapiens), sequence (O14656 whole entry, looked up): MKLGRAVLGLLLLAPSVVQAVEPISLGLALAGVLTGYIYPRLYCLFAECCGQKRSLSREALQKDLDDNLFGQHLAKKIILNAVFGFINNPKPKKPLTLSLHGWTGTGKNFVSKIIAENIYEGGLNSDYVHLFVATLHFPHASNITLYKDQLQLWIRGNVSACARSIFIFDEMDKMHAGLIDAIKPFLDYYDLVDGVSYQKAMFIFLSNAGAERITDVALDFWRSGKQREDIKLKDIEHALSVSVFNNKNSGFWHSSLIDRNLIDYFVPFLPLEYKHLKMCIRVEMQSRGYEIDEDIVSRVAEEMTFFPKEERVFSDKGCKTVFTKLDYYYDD
Assay [9] shares this target. The experiment in a line: torsin A mutant lysate binding on microarrays – cell lysate, small-molecule microarray, COS7 lysate, 635/667 nm fluorescence, primary screen (AID 1150).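 Note: score pools 667 nm emission and signal to noise measuring lysate protein binding.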 The note with it: COS7 hTOR1A mutant lysate, 635 nm fluorescence, higher = more signal.
The test system of assay [10] is Sonic hedgehog protein (Shh). The experiment in a line: Sonic hedgehog microarray binding compounds – biochemical, small-molecule microarray, 635/667 nm fluorescence, primary screen (AID 1151).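 Note: Shh protein binding to compounds spotted on small-molecule microarray slides; score combines spot fluorescence intensity with signal-to-noise across triplicate slides.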 The note with it: 635 nm fluorescence, higher = more signal.

This passage reports composite z-score and z-score results from PubChem BioAssay.

Activity calls are given as the source filed them. Unless noted, the rule behind the calls is not given here.

Consider `COC(=O)[C@@]1(Cc2ccc(F)cc2)[C@H]2c3cc(C(=O)N4CCCC4)n(CCc4ccc(O)c(O)c4)c3C[C@H]2CN1C(=O)c1ccccc1`, for which the composite z-score in assay [1] was 1.2; in assay [6], -0.185; in assay [7], 1.24; with Torsin-1A (Homo sapiens) [8], 0.0585; with Torsin-1A (Homo sapiens) [9], 0.0389; in [10], -0.987. The z-score in [2] is -1.78 (inactive); in assay [3] it was -0.809 (inactive); in assay [4], 3.05 (inactive); in [5], -0.268 (inactive).

With `C=C(COC)/C(=C/C[C@H](OC(C)=O)c1ccc(OCCO)cc1)c1cc(C(=O)OC)ccc1OC`, the composite z-score in [1] was 0.39; in assay [6] it was -0.313; in [7] it was 0.0566; in the assay with Torsin-1A (Homo sapiens) [8] it was 2.01; with Torsin-1A (Homo sapiens) [9] it was 0.524; in assay [10] it was 1.92. Besides, the z-score is -0.519 (inactive) in assay [2], -0.339 (inactive) in [3], 13.8 (active) in assay [4] and 0.696 (inactive) in assay [5].

As for `O=C1O[C@@H](c2ccccc2)[C@@H](c2ccccc2)N2[C@@H](c3ccc(OCCO)cc3)[C@]3(C(=O)Nc4ccccc43)[C@@H](C(=O)O)[C@H]12`, the composite z-score in [1] is 0.615; in assay [6], 0.0928; in [7], 0.697; with Torsin-1A (Homo sapiens) [8], 0.043; with Torsin-1A (Homo sapiens) [9] it was 1.65; in assay [10], 0.301. For the same molecule, the z-score was -4.21 (inactive) in [2], -0.148 (inactive) in assay [3], -0.258 (inactive) in [4] and 0.273 (inactive) in assay [5].

As to `CCCCC=C[C@@H](NC(=O)c1ccc(-c2ccccc2)cc1)c1ccccc1`, the composite z-score was -0.0312 in assay [1]; 1.18 in [6]; 0.319 in assay [7]; 0.58 with Torsin-1A (Homo sapiens) [8]; 0.871 with Torsin-1A (Homo sapiens) [9]; -0.181 in [10]. In addition, the z-score in [2] was -1.76 (inactive); in [3], -0.00961 (inactive); in assay [4], 0.197 (inactive); in [5] it was -0.013 (inactive).

On to `CCOC(=O)C[C@H]1[C@H](OC(=O)c2ccc(C(=O)c3ccccc3)cc2)[C@@H](NC(=O)Cc2ccc(OC)cc2)c2cc(OCCCO)ccc2N1C(=O)c1ccccc1`, for which the composite z-score is 0.328 in assay [1]; 0.162 in assay [6]; -0.0762 in assay [7]; 0.0313 with Torsin-1A (Homo sapiens) [8]; 0.337 with Torsin-1A (Homo sapiens) [9]; 0.622 in assay [10]. The z-score in [2] is -0.117 (inactive); in [3], -0.0806 (inactive); in [4] it was 1.47 (inactive); in assay [5], 0.926 (inactive).

As for `CCCC[C@@H](O)C1=C(COc2ccccc2)C[C@H]2C(=O)N(C)C(=O)[C@H]2[C@H]1CO`, the composite z-score in assay [1] is -0.339; in assay [6], -0.803; in assay [7] it was -0.102; in the assay with Torsin-1A (Homo sapiens) [8], -0.631; with Torsin-1A (Homo sapiens) [9], 0.596; in assay [10] it was 0.406. The z-score in assay [2] was -1.22 (inactive); in [3] it was -1.24 (inactive); in assay [4], 2.49 (inactive); in assay [5], -0.94 (inactive).

For the molecule `CCCCN1CC=CC23O[C@@H]4/C=C\CCC(C)OC(=O)C4[C@H]2C(=O)N(C(CO)C(C)C)[C@@H]3C1=O` (stereo not given in full), the composite z-score in [1] was -0.0931; in assay [6] it was -0.271; in [7], -0.128; with Torsin-1A (Homo sapiens) [8], 0.624; with Torsin-1A (Homo sapiens) [9] it was 0.517; in [10] it was 1.42. The z-score in assay [2] was 0.415 (inactive); in assay [3], 0.524 (inactive); in [4] it was -0.895 (inactive); in assay [5], -0.651 (inactive).

`C=CCC(OC(C)=O)[C@@H]1[C@@H](N(Cc2ccc(-c3ccccc3)cc2)C(=O)Cc2ccc(F)cc2)c2cc(OCCCO)ccc2N1C(=O)Cc1ccc(OC)cc1` (stereo not given in full): the composite z-score is 0.205 in assay [1]; 0.586 in assay [6]; -0.128 in assay [7]; 0.106 in the assay with Torsin-1A (Homo sapiens) [8]; -0.751 with Torsin-1A (Homo sapiens) [9]; 0.164 in [10]. The z-score in assay [2] is 0.145 (inactive); in assay [3], 0.729 (inactive); in assay [4] it was 1.25 (inactive); in assay [5], 1.1 (inactive).

`N#Cc1ccc(C(O)C2C=CC3C(=O)N(c4ccccc4)C(=O)C3N2Nc2ccccc2)cc1` (stereo not given): the composite z-score is 0.429 in assay [1]; 0.592 in [6]; 0.144 in assay [7]; -0.0489 in the assay with Torsin-1A (Homo sapiens) [8]; 0.227 with Torsin-1A (Homo sapiens) [9]; -0.669 in assay [10]. In addition, the z-score in assay [2] was -3.06 (inactive); in assay [3] it was -0.955 (inactive); in assay [4], -0.133 (inactive); in assay [5], 0.0648 (inactive).

As to `C[C@@H]1NC(=O)[C@@]23C(=O)N[C@@H](Cc4ccccc4)C2[C@H](C)[C@@]2(C)O[C@H]2C3/C=C/C/C=C\CNC(=O)[C@@H]2CCCN2C1=O` (stereo not given in full), the composite z-score in assay [1] was -0.0872; in assay [6] it was -0.591; in [7], -0.159; with Torsin-1A (Homo sapiens) [8], 0.271; with Torsin-1A (Homo sapiens) [9], -0.127; in [10] it was 0.44. The z-score in [2] was -0.0642 (inactive); in assay [3] it was -0.426 (inactive); in assay [4], -0.687 (inactive); in assay [5], -0.226 (inactive).

Regarding `NC(N)=NCCCn1cc(CNC(=O)[C@@H](N)Cc2ccccc2)nn1`, the composite z-score in assay [1] was -0.0448; in [6], -0.298; in [7], 0.017; with Torsin-1A (Homo sapiens) [8] it was 0.485; in the assay with Torsin-1A (Homo sapiens) [9], 0.142; in assay [10] it was 1.08. The z-score in [2] was -0.109 (inactive); in [3], 1.6 (inactive); in [4] it was -0.491 (inactive); in [5], 0.35 (inactive).

Turning to `O=C1C2C=CC(C(O)c3ccccc3)N(Nc3ccccc3F)C2C(=O)N1c1ccccc1` (stereo not given), the composite z-score was 0.1 in [1]; 0.23 in [6]; -0.127 in assay [7]; -0.292 in the assay with Torsin-1A (Homo sapiens) [8]; -0.493 in the assay with Torsin-1A (Homo sapiens) [9]; -0.244 in assay [10]. Besides, the z-score is -1.7 (inactive) in assay [2], 0.298 (inactive) in assay [3], 0.0707 (inactive) in assay [4] and 0.39 (inactive) in assay [5].

With `COc1ccc(C(O)C2C=CC3C(=O)N(c4ccccc4)C(=O)C3N2Nc2ccc([N+](=O)[O-])cc2)cc1` (stereo not given), the composite z-score in assay [1] is 0.516; in assay [6], 0.789; in assay [7], 1.18; with Torsin-1A (Homo sapiens) [8], 0.0294; with Torsin-1A (Homo sapiens) [9] it was 0.874; in [10], -0.397. The z-score in assay [2] was -0.474 (inactive); in assay [3], 0.403 (inactive); in assay [4] it was 0.182 (inactive); in assay [5] it was -0.298 (inactive).

For `N#Cc1ccc(NN2C(C(O)c3ccc(F)cc3)C=CC3C(=O)N(c4ccccc4)C(=O)C32)cc1` (stereo not given), the composite z-score in [1] is 0.0035; in assay [6] it was 0.945; in assay [7] it was -0.0791; in the assay with Torsin-1A (Homo sapiens) [8], 0.0271; with Torsin-1A (Homo sapiens) [9], -0.0504; in [10] it was -0.304. Further, the z-score in assay [2] is 0.632 (inactive); in assay [3], -0.377 (inactive); in assay [4], 0.629 (inactive); in assay [5], 0.521 (inactive).

Take `Cc1ccc(S[C@]2(C(=O)NCC(F)(F)F)CC(=O)N(C3CCCCC3)[C@@H]2c2ccc(CO)cc2I)cc1`: the composite z-score in assay [1] was -0.0208; in assay [6], 0.864; in assay [7] it was 0.0074; with Torsin-1A (Homo sapiens) [8], -0.357; with Torsin-1A (Homo sapiens) [9], 1.19; in assay [10], 0.834. For the same molecule, the z-score in assay [2] was -1.76 (inactive); in assay [3] it was 1.13 (inactive); in [4], 0.622 (inactive); in [5], 0.343 (inactive).

On to `CN(C)CCCNC(=O)[C@@H]1c2ccccc2C(=O)N(Cc2ccccc2Cl)[C@H]1c1ccc(CO)cc1`, for which the composite z-score in assay [1] is -0.12; in [6] it was -0.34; in assay [7], -0.182; with Torsin-1A (Homo sapiens) [8], 1.59; with Torsin-1A (Homo sapiens) [9] it was 0.798; in [10], -0.12. Further, the z-score in assay [2] is -1.77 (inactive); in [3], 0.388 (inactive); in [4], -0.206 (inactive); in assay [5], -0.343 (inactive).

Take `COC(=O)c1c2oc(c1C(=O)OC)C(=O)N(C)Cc1cn(nn1)C[C@H](Cc1ccccc1)NC(=O)N[C@H](CO)CC2`: the composite z-score in [1] was -0.334; in assay [6], -0.403; in [7] it was -0.0576; in the assay with Torsin-1A (Homo sapiens) [8], -0.794; with Torsin-1A (Homo sapiens) [9], -0.641; in assay [10], 0.624. The z-score in assay [2] is 0.336 (inactive); in assay [3], 0.553 (inactive); in [4], 0.148 (inactive); in assay [5], -0.324 (inactive).

With `[N-]=[N+]=NCc1ccccc1[C@H]1OC(c2ccc(OCCCO)cc2)=N[C@@]1(CCS(=O)(=O)c1ccccc1)C(=O)NCC(O)CO` (stereo not given in full), the composite z-score is 0.914 in assay [1]; 1.2 in assay [6]; 0.257 in assay [7]; 0.662 in the assay with Torsin-1A (Homo sapiens) [8]; 1.41 in the assay with Torsin-1A (Homo sapiens) [9]; -0.276 in assay [10]. The z-score in [2] was -0.119 (inactive); in assay [3], -1.53 (inactive); in assay [4] it was 1.99 (inactive); in [5], -0.75 (inactive).
